High-throughput results (PubChem BioAssay)
Shown are actives, neighbours in structure and some others; about 0.5% of the full set was active somewhere.
RTF Ca sens inh: cardiac RTF calcium desensitization; P19429+P45379; IANBD-labeled cardiac RTF, Ca2+ fluorescence; inhibition, % at 7.15 µM; 340,000 tested, 0.12% active;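 active = inhibition above the mean inhibition of all tested compounds plus 3 SD, cut at about 17% in these data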;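 also: assay run at fixed EC70 calcium of 1.6 mM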
LANA DNA inh: inhibitors of KSHV LANA C-terminal domain DNA binding. MBP-C-LANA/FAM-LBS DNA binding, fluorescence polarization. inhibition, % at 9 µM. 340,000 tested, 0.078% active. AID 504423;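 active = highest replicate inhibition at or above 60% at 9 µM, even if other replicates fall short; inactive = all replicates below 60% inhibition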;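 also: 0% = neutral control wells and 100% = 4 µM acridine orange control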
cardiac RTF act: increases calcium sensitivity of human cardiac regulated thin filaments; 340,000 tested, 0.24% active; AID 493008; P19429+P45379; IANBD-labeled TnC RTF fluorescence at EC20 calcium; 0% EC20 calcium, 100% full calcium; activation, % at 7.2 µM;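 active = activation above the mean over all tested compounds plus 3 SD, cut at about 30% in these data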;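 also: rise in fluorescence read as greater calcium sensitivity of cardiac thin filaments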
Keap1-Nrf2 PPI: disrupts human Keap1 binding to Nrf2 peptide; Keap1 Kelch-Nrf2 peptide fluorescence polarization, 1536-well; inhibition, % at 9.4 µM; 340,000 tested, 0.15% active; AID 504523; in the data active = inhibition above about 12%; inconclusive = no clear call, values can overlap the other calls; inactive = below about 7.3%;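 also: human Keap1 Kelch domain with fluorescein labeled Nrf2 9mer peptide probe; 0% = neutral control wells and 100% = peptide positive control; higher means more block of Keap1 binding to Nrf2 peptide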
Starred values were filed as active, the others as inactive; i = inactive; ? = inconclusive; . = no result given; + = active, no number.

SMILES	RTF Ca sens inh	LANA DNA inh	cardiac RTF act	Keap1-Nrf2 PPI
CCOC(=O)c1c(C)[nH]c(C(=O)COC(=O)c2cc(C)oc2C)c1C	1	0	-7	-2
CC(=O)Nc1ccc(N2C(=O)c3cccc4c(O)ccc(c34)C2=O)cc1	i	36	609*	2
COc1ccc(-[n+]2c(C)cc(/C=C3\Sc4ccccc4N3C)cc2C)cc1	-55	-11	44*	-19
CCOC(=O)C1(CCOc2ccccc2)CCN(Cc2ccc(O)c(OCC)c2)CC1	3	.	2	-5
N#C/C(=C\C=C\c1ccccc1)c1nc(-c2ccc3c(c2)OCO3)cs1	-24	4	34*	0
NC(=S)N=Nc1c(O)cc(O)c2[nH]c(=O)ccc12	12	24	-1	15*
O=C(NCc1ccccc1)C(=O)NCC1CCCN1S(=O)(=O)c1cccs1 (stereo unspecified)	-6	1	1	7
CN(C)/C=C1\C=C2C(=O)c3ccccc3N2C1=O	i	+	+	+
CSc1ccc(/C=c2\s/c(=C\C(=O)C(C)(C)C)n(CC(=O)NCCC3=CCCCC3)c2=O)cc1	4	17	8	7
CC(C)(C)c1ccc(C(=O)n2cnc3ccccc32)cc1	-1	7	50*	-4
O=C(CN1C(=O)NC2(CCCCCC2)C1=O)NCc1ccccc1Cl	-7	-1	1	-3
C/C(=N/NC(=O)c1ccncc1)c1cc2ccc(O)cc2oc1=O	-403	75*	+	-76
CC(=O)Nc1ccc(NC(=O)C(C)OC(=O)c2ccc(S(=O)(=O)N3CCCCCC3)cc2)cc1 (stereo unspecified)	2	3	-1	-7
COc1cc(/C=C(\C#N)c2nc3ccccc3o2)ccc1O	-78	-39	50*	-34
Cc1ccc(O)c(C(=O)c2cc(C#N)c(=O)n(-c3nccs3)c2)c1	-111	21	69*	-28
Cc1cc(N2CCN(C)CC2)nc2ccc(NC(=S)N3CCC4(CC3)OCCO4)cc12	-2	-1	-1	1
COc1cc(/C=C2\SC(=Nc3ccccc3)NC2=O)cc(Cl)c1O	-92	-31	63*	-8
Cc1nn(-c2ccccc2)c(N2CCCC2)c1/C=C1\N=C(c2ccc(OC(C)C)cc2)OC1=O	-61	3	64*	0
CC(C)OC(=O)CN1C(=O)S/C(=C/c2ccc(N3CCCCC3)o2)C1=O	-55	-1	93*	-5
Fc1ccc(Br)cc1C1C=C(c2ccc(Br)cc2)Nc2ncnn21 (stereo unspecified)	-20	5	6	-8
CCCCN1C(=O)/C(=C/C=C2/CC(C)(C)CN2C)SC1=S	-457	-19	396*	-122
O=c1[nH][nH]c2c(N=Cc3ccccc3O)ccc(F)c12	34*	87*	-24	-2
COCCN1C(=O)/C(=C/c2ccc(N3CCCC3)cc2)SC1=S	-53	-2	80*	-8
COc1ccc(NC(=O)COC(=O)CCc2ccccc2)c(OC)c1	3	-1	5	0
CCCN1C(=O)/C(=C\C=C2/Sc3ccccc3N2CCO)SC1=S	-7	-1	-1	-2
SMILES	RTF Ca sens inh	LANA DNA inh	cardiac RTF act	Keap1-Nrf2 PPI
Cn1cccc1/C=C1/SC(=S)N(CC(=O)O)C1=O	-27	-20	20	-61
Cc1ccc(NC(=O)C2CCCN(C3=NS(=O)(=O)c4ccccc43)C2)c(O)c1 (stereo unspecified)	-1	0	4	4
CN(C)CCNc1ccc(CO)c2sc3ccc(O)cc3c(=O)c12	-9	-11	-3	-10
Cc1nc2ccc(Cl)cc2c(-c2ccccc2F)c1CC(=O)O	9	1	5	3
O/N=C(\c1ccccc1)C(O)c1ccccc1 (stereo unspecified)	-2	-1	-4	0
Cc1ccc2c(c1)CCCN2CC(=O)N(C)c1c(N)n(Cc2ccccc2)c(=O)[nH]c1=O	-55	13	38*	7
CCC(Oc1ccccc1C)C(=O)N1CCCN(C)CC1 (stereo unspecified)	-1	0	2	2
CC(C#N)(Cc1ccccc1)Nc1ccccc1 (stereo unspecified)	-7	0	3	0
Cc1ccc(/C=C2/NC(=O)N(Cc3ccccc3F)C2=O)s1	-72	16	35*	-1
C=CCN1C(=O)/C(=C\C=C2\N(C)c3ccccc3C2(C)C)SC1=S	-31	-2	51*	-14
